This is part of a sample that, as a whole, favours compounds with a hit. Of some 83,000 tested, about 20% had one in any assay.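 Growth was measured after 48 h exposure to one concentration of compound in 96-well plates. Values under 10 count as active.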 A number with no mark means an inactive call. Activity calls are given as the source filed them.

Among the test systems are DU-145 prostate; K-562 leukemia; MALME-3M melanoma; MDA-MB-231 breast; RXF 393 renal; SF-268 CNS; SF-295 CNS; SF-539 CNS; UACC-257 melanoma; M14 melanoma; HCT-15 colon; HT29 colon; SNB-75 CNS; SNB-19 CNS; U251 CNS; PC-3 prostate; SK-MEL-5 melanoma; UACC-62 melanoma; LOX IMVI melanoma; SK-MEL-28 melanoma.
Holding throughout (assay): NCI-60 one-dose screen, 48 h (100 = growth as untreated, 0 = no growth, -100 = all killed)
Conditions in all cases: 10 µM unless noted

For the compound `COc1cc(/C=C2/C=C(c3ccccc3)N(CCc3ccc(S(N)(=O)=O)cc3)C2=O)cc(OC)c1OC`, the growth with DU-145 prostate was 109%; in the experiment with K-562 leukemia, 93.6%; with MALME-3M melanoma, 84.2%; with MDA-MB-231 breast it was 96.8%; in the experiment with RXF 393 renal, 96.1%; in the experiment on SF-268 CNS, 107%. Further, the growth with SF-295 CNS was 99.2%; in the experiment with SF-539 CNS, 101%; in the experiment with UACC-257 melanoma, 84%; with M14 melanoma, 89.8%; in the experiment with HCT-15 colon, 100%; in the experiment with HT29 colon, 94.7%. Moreover, the growth is 71.9% with SNB-75 CNS; 101% in the experiment on SNB-19 CNS; 87% in the experiment on U251 CNS; 44.2% in the experiment on PC-3 prostate; 90.7% in the experiment with SK-MEL-5 melanoma; 89.6% in the experiment with UACC-62 melanoma. Besides, the growth in the experiment with LOX IMVI melanoma is 101%; in the experiment on SK-MEL-28 melanoma, 119%.
`CCC(C)N(CCNc1cc(OC)cc2cccnc12)CC(C)C` (stereo not given): the growth with DU-145 prostate is 112%; with K-562 leukemia it was 83.1%; in the experiment on MALME-3M melanoma it was 119%; in the experiment with MDA-MB-231 breast it was 87.8%; in the experiment with RXF 393 renal it was 122%; in the experiment on SF-268 CNS it was 96.4%. Further, the growth in the experiment on SF-295 CNS is 110%; in the experiment with SF-539 CNS it was 115%; in the experiment on UACC-257 melanoma, 99.8%; in the experiment with M14 melanoma, 110%; in the experiment with HCT-15 colon, 71.7%; in the experiment with HT29 colon, 73.7%. The growth is 109% with SNB-75 CNS; 94.3% with SNB-19 CNS; 99.4% with U251 CNS; 83.5% in the experiment with PC-3 prostate; 103% in the experiment on SK-MEL-5 melanoma; 88.9% with UACC-62 melanoma. Besides, the results for the growth with LOX IMVI melanoma and in the experiment on SK-MEL-28 melanoma were 76.9% and 109%, respectively.
Consider `O=C1NC(=O)C(Cc2ccc(OCc3ccc(-c4ccc(Cl)cc4Cl)cc3)cc2)S1` (stereo not given), for which the growth in the experiment with DU-145 prostate is 78.9%; with K-562 leukemia it was 23.5%; in the experiment with MALME-3M melanoma it was 49.9%; with MDA-MB-231 breast, 71%; in the experiment on RXF 393 renal, 76.1%; in the experiment on SF-268 CNS, 51.8%. Besides, the growth in the experiment on SF-295 CNS is 45%; in the experiment on SF-539 CNS, 56.2%; in the experiment with UACC-257 melanoma, 55.7%; with M14 melanoma, 47.5%; in the experiment on HCT-15 colon it was 39.5%; with HT29 colon it was 86.3%. The growth in the experiment with SNB-75 CNS was 59.1%; in the experiment on SNB-19 CNS, 73.8%; in the experiment with U251 CNS it was 57.6%; in the experiment with PC-3 prostate, 32.2%; in the experiment on SK-MEL-5 melanoma, -28.4% (active); with UACC-62 melanoma, 41.9%. Besides, the growth in the experiment on LOX IMVI melanoma is 37.1%; in the experiment with SK-MEL-28 melanoma it was 65.3%.
Turning to `CNC(=O)c1ccccc1Oc1nc(Nc2cc(OC)c(OC)c(OC)c2)ncc1Br`, the growth in the experiment on DU-145 prostate is 58.1%; with K-562 leukemia it was 77.2%; in the experiment on MALME-3M melanoma, 82.3%; with MDA-MB-231 breast, 75.4%; in the experiment with RXF 393 renal, 40.3%; in the experiment on SF-268 CNS it was 59.3%. Also, the growth with SF-295 CNS was 53%; with SF-539 CNS, 71.1%; in the experiment on UACC-257 melanoma it was 77%; in the experiment on M14 melanoma it was 47.7%; with HCT-15 colon, 59.9%; in the experiment with HT29 colon it was 45.1%. Moreover, the growth was 53.1% in the experiment on SNB-75 CNS; 94.9% in the experiment with SNB-19 CNS; 57.6% in the experiment with U251 CNS; 61.4% in the experiment on PC-3 prostate; 80% in the experiment on SK-MEL-5 melanoma; 50.7% in the experiment with UACC-62 melanoma. Further, the growth was 21.8% in the experiment with LOX IMVI melanoma and 80.5% in the experiment on SK-MEL-28 melanoma.
Turning to `O=C1/C(=C/c2ccc([N+](=O)[O-])cc2)COc2ccc(O)cc21`, the growth is 92.6% in the experiment on DU-145 prostate; 11.2% with K-562 leukemia; 96.1% in the experiment on MALME-3M melanoma; 80.8% in the experiment on MDA-MB-231 breast; 98.9% with RXF 393 renal; 84% with SF-268 CNS. Further, the growth with SF-295 CNS is 98.6%; in the experiment on SF-539 CNS, 94.5%; in the experiment with UACC-257 melanoma, 106%; in the experiment on M14 melanoma, 88.2%; in the experiment with HCT-15 colon it was 28.3%; with HT29 colon, 4.43% (active). Besides, the growth was 83.4% with SNB-75 CNS; 91.4% with SNB-19 CNS; 66.1% in the experiment on U251 CNS; 88.3% in the experiment on PC-3 prostate; 94% in the experiment with SK-MEL-5 melanoma; 76.3% with UACC-62 melanoma. Moreover, the growth with LOX IMVI melanoma is 1.76% (active); in the experiment on SK-MEL-28 melanoma, 108%.
On to `Cc1c2cnccc2c(C)c2c1c1cc(C#N)ccc1n2C`, for which the growth in the experiment with DU-145 prostate is 3.34% (active); in the experiment on K-562 leukemia, -8.24% (active); in the experiment with MALME-3M melanoma it was -77.4% (active); in the experiment on MDA-MB-231 breast it was -23.5% (active); in the experiment on RXF 393 renal, -85.1% (active); with SF-268 CNS it was -8.27% (active). In addition, the growth was -11.7% (active) with SF-295 CNS; -61.7% (active) with SF-539 CNS; -29% (active) with UACC-257 melanoma; -83.3% (active) in the experiment with M14 melanoma; -20.6% (active) in the experiment with HCT-15 colon; -18.9% (active) with HT29 colon. Besides, the growth was -35.8% (active) with SNB-75 CNS; -1.41% (active) in the experiment with SNB-19 CNS; -10.5% (active) with U251 CNS; -17.2% (active) in the experiment on PC-3 prostate; -98.7% (active) in the experiment with SK-MEL-5 melanoma; -52.6% (active) in the experiment on UACC-62 melanoma. Further, the growth in the experiment with LOX IMVI melanoma was -35.6% (active); with SK-MEL-28 melanoma, -39.7% (active).
For `Cc1ccc(NC(=O)Cn2cc(CN3CCN(c4ccnc5cc(Cl)ccc45)CC3)nn2)cc1`, the growth in the experiment on DU-145 prostate is 102%; with K-562 leukemia it was 63.8%; with MALME-3M melanoma, 100%; in the experiment on MDA-MB-231 breast it was 77.1%; in the experiment on RXF 393 renal it was 88.5%; in the experiment on SF-268 CNS, 80.1%. Also, the growth in the experiment on SF-295 CNS was 86.3%; with SF-539 CNS, 98.7%; in the experiment with UACC-257 melanoma, 103%; in the experiment on M14 melanoma it was 103%; in the experiment with HCT-15 colon, 84.7%; in the experiment on HT29 colon it was 105%. For the same compound, the growth in the experiment with SNB-75 CNS was 70.7%; in the experiment on SNB-19 CNS it was 89.2%; in the experiment with U251 CNS, 89.4%; in the experiment on PC-3 prostate, 63.1%; in the experiment with SK-MEL-5 melanoma it was 77.7%; in the experiment with UACC-62 melanoma it was 77.7%. Besides, the growth with LOX IMVI melanoma was 82.4%; in the experiment with SK-MEL-28 melanoma, 104%.
`Nc1ncc(-c2ccc3ncnc(Nc4cccc(Cl)c4)c3c2)cn1`: the growth was 28.9% in the experiment on DU-145 prostate; 58.2% with K-562 leukemia; 40.4% in the experiment on MALME-3M melanoma; 42.1% in the experiment on MDA-MB-231 breast; 25.2% in the experiment on RXF 393 renal; 42% in the experiment with SF-268 CNS. Besides, the growth is 44.2% with SF-295 CNS; 54.2% in the experiment with SF-539 CNS; 65.7% in the experiment with UACC-257 melanoma; 60.6% in the experiment with M14 melanoma; 38.8% with HCT-15 colon; 40% with HT29 colon. For the same compound, the growth with SNB-75 CNS is 49.8%; with SNB-19 CNS it was 59.4%; with U251 CNS it was 43.6%; in the experiment on PC-3 prostate, 36.1%; in the experiment with SK-MEL-5 melanoma, 64.8%; in the experiment with UACC-62 melanoma it was 50.6%. Also, the growth was 44.8% in the experiment on LOX IMVI melanoma and 63.8% in the experiment on SK-MEL-28 melanoma.

The record behind these values is PubChem BioAssay (NCI).
